CtBP-E1A inh: blocks the CtBP interaction with E1A; AlphaScreen GST-E1A/His-CtBP binding, 1536-well; stronger effect = lower value; activity change, % (no concentration beside the values); 340,000 compounds, 0.49% hits; in the data active = activity change below about -65%; inconclusive = mostly about -30% to -63%
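Homogeneous bead-based format: GST-tagged E1A captured on glutathione donor beads, His-tagged CtBP on nickel acceptor beads; compounds precede bead addition by 2 h at 37 °C.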
DT40 TDP1 no CPT: qHTS for Inhibitors of human tyrosyl-DNA phosphodiesterase 1 (TDP1): qHTS in cells in absence of CPT | DT40 Tdp1-/- hTDP1 cells, no CPT, ATP luminescence, 48 h | Potency, µM (top dose mostly 46.2 µM), inactives show at the highest dose activity change, negative = growth inhibition, actives largely listed as inhibitors | 420,000 compounds, 15% hits; also: potency is read from the fitted curve at half-maximal effect; nearly all actives have a fitted effect of over 55% in size
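Compound effects on proliferation are scored in DT40 Tdp1-/-;hTDP1 cells in the absence of CPT. ATP levels (CellTiter-Glo luminescence) are recorded after a ≥48 hr, 37 °C incubation.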
IL-1B inflam inh: blocks inflammasome-driven IL-1 beta release; THP-1 LPS/ATP IL-1B secretion, AlphaLISA, 16 h; stronger effect = lower value; activity change, % at 57.5 µM; 360,000 compounds, 4.7% hits; AID 743279; in the data active = activity change below about -50%; inconclusive = mostly about -30% to -49%
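THP-1 cells pretreated 1 hr with compounds (up to 57.5 uM final), then stimulated with LPS (250 ng/mL final) plus ATP (1.25 mM final); secreted IL-1B measured by AlphaLISA after 16 hr, decreased signal indicating inhibition.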
Six1-Eya2 blk: inhibitors of human Six1/Eya2 interaction; Q15475+O00167; AlphaScreen GST-Six1/His-Eya2 binding, biochemical; stronger effect = lower value; activity change, % (no concentration beside the values); 360,000 compounds, 0.56% hits; AID 651725; in the data active = activity change below about -65%; inconclusive = mostly about -30% to -63%
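GST-Six1 + His-Eya2 (5X stock: 250/500 nM); Tris pH 8.0, 300 mM NaCl, 0.05% BSA, 0.02% Tween 20; GSH donor/Ni acceptor beads; 1 h 37 °C dark; AlphaScreen readout.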
DT40 TDP1 CPT: growth inhibition of DT40 Tdp1-/-;hTDP1 cells with camptothecin (screen for TDP1 inhibitors) | chicken DT40 Tdp1-/-;hTDP1 cells + 20 nM CPT, ATP luminescence, 48 h | Potency, µM (doses to about 46.2 µM), for the others: at the top dose activity change, negative = growth inhibition, hits mostly inhibitors | 420,000 compounds, 12% hits; also: potency is read from the fitted curve at half-maximal effect; nearly all actives have a fitted effect of over 55% in size
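Cell growth measured by CellTiter-Glo luminescence after a minimum 48 h, 37 C compound exposure with 20 nM CPT in Tdp1-knockout DT40 cells stably expressing hTDP1, seeded 400/well; qHTS titration format.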
TDP1 inh: TDP1 (human) enzyme inhibition | recombinant TDP1, AlphaScreen DNA substrate cleavage | Potency, µM (top dose mostly 130 µM), without a hit: top-dose activity change, negative = inhibition, usual class: inhibitors | 350,000 compounds, 0.28% hits | AID 485290; also: potency is read from the fitted curve at half-maximal effect; nearly all actives have a fitted effect of over 40% in size
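Enzyme-compound mixtures sat 15 min at room temperature, followed by a 5 min reaction with 15 nM final substrate and 10 min with AlphaScreen beads. Recombinant human Tdp1 was used at 1 nM final.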
An asterisk follows results filed as active; ? = inconclusive; · = no result given; [ ] = remark or other dose. Most compounds without a hit are left out; they make up all but 18% or so of the library. Unless noted, calls follow the shape of the dose curve; as a rule, active = well fitted curve in the direction sought with a large enough effect; inconclusive = small, poorly fitted or top-dose-only effect, or another doubt; inactive = no such curve, though single readings can be large; an effect the other way counts as inactive or inconclusive. % is scaled to controls: 0 for no effect and ±100 for the full control effect.

SMILES	CtBP-E1A inh	DT40 TDP1 no CPT	IL-1B inflam inh	Six1-Eya2 blk	DT40 TDP1 CPT	TDP1 inh
O=C(NC1CC1)C1CCN(S(=O)(=O)c2cc([N+](=O)[O-])ccc2Cl)CC1	0	-2%	15	-13	-27%	?
O=c1cc(-c2ccccc2)nc2c(-c3ccccc3)c(C(F)(F)F)[nH]n12	13	?	37	10	?	3%
Cn1c(OCc2ccc3c(c2)OCO3)nc2c1c(=O)n(Cc1ccc(Cl)c(Cl)c1)c(=O)n2C	13	?	14	5	?	0%
Cc1ccc2cc3cc(C(=O)NCCCN4CCCCCC4)oc3nc2c1	-13	?	0	-20	?	1%
COc1cc(OC)cc(-c2c(Sc3ccccc3)c3cc(-c4cnc(OC)nc4)ccc3n2C)c1	5	-29%	20	22	-13%	·
CCOC(=O)c1ccc(NC(=O)COCc2cc(-c3ccc4c(c3)OCO4)on2)cc1	·	-27%	·	·	-22%	6%
O=C(NCc1nc2ccccc2[nH]1)c1c(F)c(F)c(F)c(F)c1F	-4	18%	-78*	3	-2%	3%
O=C(CSc1nc(C2CC2)nc2ccccc12)N1c2ccccc2Sc2ccc(C(F)(F)F)cc21	5	23µM*	?	-9	8.2µM*	3%
COc1cccc(C#Cc2cnc3c(c2)C(=O)N([C@@H](C)CO)C[C@H](C)[C@H](CN(C)C(=O)C2CCC2)O3)c1	-22	13µM*	-24	14	?	·
Cc1cccc(C)c1NC(=O)C(c1ccccc1OC(F)(F)F)N1CCC(c2ccccc2)CC1 (centres undefined)	-18	16µM*	-19	4	?	·
CN(C/C=C/c1ccccc1)Cc1cccc2ccccc12	26	?	-12	5	?	·
COc1cc(C(=O)Nc2cc(S(=O)(=O)N3CCOCC3)ccc2N2CCN(C)CC2)cc(OC)c1OC	0	10%	-16	-2	2%	·
COc1cc(Nc2nc(SCc3ccccc3F)nc3ccccc23)cc(OC)c1	·	18µM*	·	·	?	1%
Cc1ccc(CC(=O)N2CCN(c3ccccc3F)CC2)cc1	·	?	-16	-2	-8%	-2%
O=C(CCCC(=O)c1ccccc1)Nc1ccc(O)cc1	-16	?	5	2	?	·
O=C1/C(=C\c2ccc(O)cc2)SC(=S)N1Cc1ccccc1	-16	?	-96*	-26	?	6%
COc1ccc(Nc2cc(C)nc3ccccc23)cc1	-10	18µM*	?	-4	?	3%
Cc1c(C(=O)NCC(c2ccc(Cl)cc2)N2CCOCC2)oc2ccccc12 (centres undefined)	·	23µM*	·	·	16µM*	2%
COc1ccc(/C=C/C(=O)c2ccc3c(c2)OCCO3)cc1[N+](=O)[O-]	0	15µM*	-55*	-1	?	7%
O=C(Nc1ccccc1OC(=O)c1ccc(Cl)cc1)c1ccc(Cl)cc1	4	16µM*	13	-8	?	3%
COc1cccc(NC(=O)/C(C#N)=C\c2cn(Cc3ccc(C)cc3)c3ccccc23)c1	·	5.8µM*	·	·	10µM*	0%[12.3 µM]
Cn1c(=O)c2c(-c3ccc(Br)cc3)n(CCc3ccccc3)cc2n(C)c1=O	·	?	·	·	15µM*	7%
Clc1nc(Nc2ccccc2)nc(Nc2ccccc2)n1	-19	-21%	-100*	-18	-4%	0%

High-throughput results deposited in PubChem by National Center for Advancing Translational Sciences (NCATS).
